This is part of a sample that, as a whole, favours compounds with a hit. Of some 79,000 tested, about 15% had one in any assay. Values without a mark were called inactive. The source made the active and inactive calls. Rule as the data show it: active = growth inhibition above about 70%; inactive = the rest.
assay: NCI Yeast Anticancer Drug Screen. Data for the mec2-1 strain (AID 157); details: S. cerevisiae mec2-1 strain, at 50.0 µM, hits give high values
Protocol: Growth inhibition of yeast strains with defined genetic alterations is measured as a screen for potential anti-cancer activity. Selected strains with alterations in DNA damage repair or cell cycle control were exposed to compounds and growth inhibition was measured relative to vehicle treated controls. The strain used in this assay is mec2-1

SMILES | growth inhibition
CCN(CC)CCNc1c(C)cccc1Cl | 3.5%
CC(C)CC1=[N+]=C(NC#N)N=C(CCC(=O)Nc2ccccc2[N+](=O)[O-])C1 | -5.5%
COC(=O)C(O)CC1=CC[C@@H]2CC=C[C@H]12 (stereo not given in full) | 1.7%
COc1ccc(Cl)c(C(=O)O)c1 | 6.9%
BrC1=C(c2ccccc2)C2CCCCC2C1(Br)c1ccccc1 (stereo not given) | 97.1% (active)
CCc1cccc[n+]1CC(=O)c1ccccc1 | 5.85%
Cc1cc(-c2ccc([NH2+][B-](F)(F)F)c(C)c2)ccc1[NH2+][B-](F)(F)F | -3.15%
O=C(Cn1cc[n+](CC(=O)c2ccccc2)c1)c1ccccc1 | 4.7%
Cc1ccnc(NS(=O)(=O)c2ccc(N=Cc3ccccc3O)cc2)n1 | -20.1%
COc1cccc2c(NCCCCCO[N+](=O)[O-])cc[n+](C)c12 | -24.4%
COC(=O)C1(NC(=O)C2(N3C(=O)c4ccccc4C3=O)CCCC2)CCCC1 | -0.95%
CCOC(=O)/C=C(\C)c1ccc(OC)cc1 | -22.4%
CCCS(=O)(=O)CCC(=O)c1cccs1 | -12.1%
CCOP(=Nc1ccccc1)(OCC)OCC | 5.85%
CCCCc1c2c(nc3c1CCC/C3=C\c1ccccc1)/C(=C/c1ccccc1)CCC2 | 16.9%
Cc1cc(Cc2ccc(NC(=O)N3CC3)c(C)c2)ccc1NC(=O)N1CC1 | -8.25%
CCCC(=O)OCC1OC(n2cc(F)c(=O)[nH]c2=O)C(F)C1OC(=O)CCC (stereo not given) | 15.1%
COc1ccc2nc(NCN3C(=O)c4ccccc4C3=O)sc2c1 | -4.05%
CC1(SCC(N)C(=O)O)CC(=O)NC1=O (stereo not given) | -33.1%
CCC(C)(O)CCc1ccccc1 (stereo not given) | -42.6%

SMILES | growth inhibition
Nc1nc2nn(-c3ccc(C(=O)NC(CCC(=O)O)C(=O)O)cc3)nc2c(=O)[nH]1 (stereo not given) | 2.75%
CN1CC[C@H]([C@@H](O)c2ccccc2)C1=O | -7%
Cc1ccccc1NC(=O)NN | -24.1%
CN1C(=O)c2cnc3ccccc3c2C1(O)c1ccccc1 (stereo not given) | 1.35%
O=C(NC1CCCCC1)C1C(=O)C(=O)N(C2CCCCC2)C1=O (stereo not given) | -1.35%
Cc1cccc(N=Cc2ccc(N(CCC#N)S(=O)(=O)c3ccccc3)cc2C)c1 | -16.6%
CO/N=C1C=C/C(=N\OC)C\1 | -28.2%
O=C(C[N+](=O)[O-])OCc1ccccc1 | 22.8%
CCC(C)(O)C#CC#CC(C)(O)CC (stereo not given) | -22.2%
Cc1ccc(S(=O)(=O)N(c2c(F)cc(C#N)cc2F)S(=O)(=O)c2ccc(C)cc2)cc1 | 6.35%
CN(C)CCNC(=O)Cn1cnc2cccc([N+](=O)[O-])c2c1=O | 17%
CCOC(=O)C1=C(C)OC(=O)CC1C (stereo not given) | -15.8%
Brc1cccc[n+]1CCC[n+]1ccccc1Br | 18.8%
Cc1ccccc1NC(=O)c1ccc(C(=O)Nc2ccccc2C)cc1 | -10.8%
Oc1c(Cl)cc(Cl)cc1CN(Cc1cc(Cl)cc(Cl)c1O)c1ccccc1 | 16.9%
NC1=NC(=O)C2(CCCCC2)S1 | -4.8%
O=C(C/C(=N\NC(=O)C[n+]1ccccc1)C(=O)Nc1nc2ccc([N+](=O)[O-])cc2s1)CC(c1ccccc1)c1c(O)c2ccccc2oc1=O (stereo not given) | -15%
Cc1ccc(S(=O)(=O)NC(=O)Nc2c(-c3nc4ccccc4s3)[n+]([O-])c3ccccc3[n+]2[O-])cc1 | 5.5%
CCOC(=O)c1ccc([N+](=O)[O-])cc1 | -12%
O=C1OI(OI2OC(=O)c3ccccc32)c2ccccc21 (tested in a mixture with another compound) | -9.6%

Reference: PubChem BioAssay (NCI)
